Rows were chosen to be rich in hits. Some 3.1% of all compounds tested hit in one or more screens of this group.
RGS4 inhibitor = human RGS4 inhibition | Transcreener GDP fluorescence polarization, RGS4-accelerated GTP hydrolysis | Potency, µM (doses to about 114 µM), inactives show at the top dose activity change, negative = inhibition, usual class: inhibitors | 390,000 tested, 0.039% active; active means well fitted inhibition curve with a large enough effect; inconclusive means small, poorly fitted or top-dose-only effect; inactive means no such curve, though single readings can be large or run the other way; further: potency means the concentration at half of the fitted maximal effect; on the % scale 0 is the no-effect control and ±100 the full control effect; nearly all actives have a fitted effect of over 75% in size
Target sequence (P49798 whole entry, looked up): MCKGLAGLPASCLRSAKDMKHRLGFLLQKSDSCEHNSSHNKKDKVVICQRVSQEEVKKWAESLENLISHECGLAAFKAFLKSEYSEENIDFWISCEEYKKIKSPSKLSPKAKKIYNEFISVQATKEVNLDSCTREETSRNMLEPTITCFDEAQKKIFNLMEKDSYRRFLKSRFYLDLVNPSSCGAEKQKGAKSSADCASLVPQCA
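MLSMR compounds (23 nl, pin-transferred) preincubated 10 min at room temperature with a 500nM (2x) first reagent, then RGS4 at 900nM (2x) plus Transcreener GDP mix added; fluorescence polarization (620/688 nm) read before and after 90 min at 30 °C.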
DRD3 agonist = agonists of human D3 dopamine receptor | P35462 | D3R DiscoveRx beta-arrestin cells, luminescence, 90 min | max activation, % | 410,000 tested, 0.58% active | AID 652048; in the data active means max activation above about 30%; further: 0% is about no effect
Target sequence (P35462 whole entry, looked up): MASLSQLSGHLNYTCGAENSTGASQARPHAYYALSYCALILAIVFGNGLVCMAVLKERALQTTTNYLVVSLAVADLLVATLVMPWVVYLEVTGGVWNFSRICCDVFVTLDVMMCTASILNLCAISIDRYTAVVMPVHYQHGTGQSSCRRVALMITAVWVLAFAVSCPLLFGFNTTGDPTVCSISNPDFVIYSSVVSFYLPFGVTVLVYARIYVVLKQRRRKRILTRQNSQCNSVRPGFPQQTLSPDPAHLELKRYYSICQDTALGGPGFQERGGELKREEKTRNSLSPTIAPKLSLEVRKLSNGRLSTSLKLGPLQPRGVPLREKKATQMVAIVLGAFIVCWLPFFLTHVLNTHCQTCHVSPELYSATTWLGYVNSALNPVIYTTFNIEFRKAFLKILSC
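Cells at 1500/well, incubated overnight, then treated with pinned compounds (dopamine as control) for 90 min at 37 degrees C. DiscoveRx reagent added for 30 - 60 minutes at room temperature; luminescence read.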
uPA surface inh = blocks generation of uPA at the cell surface. cell surface uPA generation assay, qHTS. Potency, µM (top dose mostly 38.3 µM), inactives show top-dose activity change, negative = inhibition, most hits filed as inhibitors. 330,000 tested, 0.31% active; active means well fitted inhibition curve with a large enough effect; inconclusive means small, poorly fitted or top-dose-only effect; inactive means no such curve, though single readings can be large or run the other way; tested in mouse RAW 264.7 cells; further: potency means the concentration at half of the fitted maximal effect; on the % scale 0 is the no-effect control and ±100 the full control effect; nearly all actives have a fitted effect of over 55% in size
D3 antag = D3 dopamine receptor (human) antagonism; P35462; D3R cells, DiscoveRx beta-arrestin luminescence, antagonist mode; active compounds read low; max response, negative = inhibition, %; 360,000 tested, 2.5% active; AID 652054; in the data active means max response below about -50%; inconclusive means no clear call, values can overlap the other calls; further: on the % scale 0 is the no-effect control and ±100 the full control effect
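Cells expressing the human receptor were seeded at 1500 cells/well, incubated overnight at 37 degrees C in 5% CO2, then exposed to library compounds with dopamine controls for 90 minutes at 37 degrees C before luminescent detection.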
An asterisk follows results filed as active; ? = inconclusive; · = no result given; ! = not active in a repeat; [ ] = another dose, or the depositor's remark.

SMILES | RGS4 inhibitor | DRD3 agonist | uPA surface inh | D3 antag
CC[C@@H](C)CCCCC(=O)N[C@@H](CCNCS(=O)(=O)O)C(=O)N[C@H](C(=O)N[C@@H](CCNCS(=O)(=O)O)C(=O)N[C@H]1CCNC(=O)[C@H]([C@@H](C)O)NC(=O)[C@H](CCNCS(=O)(=O)O)NC(=O)[C@H](CCNCS(=O)(=O)O)NC(=O)[C@H](CC(C)C)NC(=O)[C@@H](CC(C)C)NC(=O)[C@H](CCNCS(=O)(=O)O)NC1=O)[C@@H](C)O | · | 6 | · | ·
O=C(NNC(=O)c1cc2cc(Br)ccc2oc1=O)c1ccc(O)cc1 | 1%[11.4 µM] | -1 | 4% | -62*
CN(C)CC#CCC(O)(c1ccccc1)C1CCCCC1 (configuration not stated) | 10% | -13 | -7% | -55*
O=C(NCCc1ccccc1)C1CCN(S(=O)(=O)c2cccs2)CC1 | 28% | -8 | -6% | -14
Cc1cccc(OC(=O)c2cc(-c3ccc4c(c3)OCCO4)on2)c1 | 11% | -1 | · | ·
Cc1ccc(NC(=O)c2ccc(NCCCN3CCC(C)CC3)c([N+](=O)[O-])c2)cc1F | 12% | -13 | -4% | -65*
CCN1CCCC1CNC(=O)c1cc(S(N)(=O)=O)ccc1OC (configuration not stated) | ? | · | -1% | -98*
Clc1ccc(OCCCN2CCCCC2)c(Br)c1 | 6% | -10 | 0% | -68*
COc1ccc2[nH]cc(CCNC(=O)c3cnn(-c4ccccc4Cl)c3C3CCN(C(=O)OC(C)(C)C)CC3)c2c1 | 2% | 15 | · | ·
CCOC(=O)COc1cccc2c(=O)n(CC(=O)NCc3ccc4c(c3)OCO4)ccc12 | 19% | -7 | 1µM* | -10
Cc1c(Nc2nc3ccccc3n3c(C)nnc23)cccc1C(=O)O | 7% | 8 | · | ·
c1ccc(OCCCCN2CCCCC2)cc1 | -1% | -7 | 4% | ?
Cc1cc(C)c(NC(=O)C[C@H](CC(=O)O)c2cccc3ccccc23)c(C(=O)N2CCC3(CCCC3)CC2)c1 | · | -4 | · | ·
COc1cc(SC)ccc1C(=O)NCCOc1ccc(Cl)cc1 | 1% | 2 | -2% | 17
O=C(Nc1nc(-c2ccccn2)cs1)c1cccc(S(=O)(=O)N2CCOCC2)c1 | -51% | 1 | 10µM* | 11
CCOC(=O)CCc1c(C)nc2cc(-c3cc(OC)cc(OC)c3)[nH]n2c1=O | -5% | 0 | · | ·
CCc1cc(C(=O)Nc2c(C)nn(Cc3ccc(C)cc3)c2C)no1 | -19% | -1 | · | ·
CC(=O)C1=C(c2ccc(Br)cc2)C(=O)c2ccccc2C1=O | -32% | -13 | -10% | -87*
CN1CCN(CCOc2cccc(Cl)c2)CC1 | -18% | 1 | 5% | ?
Cc1cc(NCc2ccccc2)nc2ccccc12 | -6% | -5 | -9% | -57*
CCC(C)[C@H]1O[C@]2(C=C[C@@H]1C)C[C@@H]1C[C@@H](C/C=C(\C)[C@@H](O[C@H]3C[C@H](OC)[C@@H](O[C@H]4C[C@H](OC)[C@H](NC(C)=O)[C@H](C)O4)[C@H](C)O3)[C@@H](C)/C=C/C=C3\CO[C@@H]4[C@H](O)C(C)=C[C@@H](C(=O)O1)[C@]34O)O2 (some centres not stated) | · | 13 | · | ·
Nc1c(CO)nnn1-c1ccccc1 | 0% | -19 | -6% | -54*
CCCS(=O)(=O)NC(=O)C1(C)CCCN(C(=O)c2ccccc2F)C1 (configuration not stated) | · | -5 | · | 5
CC(O)(c1ccc(F)c(F)c1)c1nc(-c2ccc3ccccc3c2)cs1 (configuration not stated) | · | -9 | · | -56*
CNC(=O)C1CCC(Cn2c(=O)c3sccc3n(Cc3cc(C)ccc3C)c2=O)CC1 (configuration not stated) | 5% | 6 | · | ·
SMILES | RGS4 inhibitor | DRD3 agonist | uPA surface inh | D3 antag
COc1ccc(C[C@H]2CN3C(=NC[C@@H]3C(C)C)N2C[C@H](C)NC(=O)c2ccc(C)c(Br)c2)cc1 | ? | -60 | 12% | -76*
O=C(Cc1ccc(-n2cccc2)cc1)NCc1ccccc1Cl | 0% | -8 | -20% | -18
c1cncc(-c2nc(-c3ccco3)cs2)c1 | -43% | -4 | -3% | -63*
CCC(C(=O)Nc1ccc(C(=O)OC)cc1)n1nc(-c2ccc(C)cc2)c2c(c1=O)CCCC2 (configuration not stated) | -19% | -15 | · | ·
Cc1cn([C@H]2C[C@H](O)[C@@H](CNCc3ccc(-c4cc(Cl)ccc4C(F)(F)F)o3)O2)c(=O)[nH]c1=O | · | -17 | · | -75*
CS(=O)(=O)c1ccc2nc(NC(=O)c3ccco3)sc2c1 | -14% | 2 | 10µM* | 1
CC(C(=O)Nc1sc2c(c1C(=O)NCc1ccco1)CCCC2)N1C(=O)c2ccccc2C1=O (configuration not stated) | 3% | -2 | -7% | -65*
Cc1cc(NS(=O)(=O)c2ccc(NC(=O)c3ccc([N+](=O)[O-])cc3)cc2)nc(C)n1 | · | -3 | · | -16
Nc1nc2ccc(N3CCOCC3)cc2s1 | -38% | -9 | -7% | -76*
COc1ccc(Nc2cc(C(=O)NCCCN3CCN(c4ccccc4F)CC3)c3ccccc3n2)c(OC)c1 | 0% | 13 | · | ·
Cc1cccn2c(=O)c(C(=O)NCc3cccc(F)c3)cnc12 | 17% | -2 | · | ·
CC1([N+](=O)[O-])COC2(CCCCC2)OC1 | 6% | 83* | -2% | -50*
c1ccc(CCCN2CCN(c3ccccc3)CC2)cc1 | -3% | 1 | 1% | -64*
N#Cc1c(NC(=O)c2ccc([N+](=O)[O-])o2)sc2c1CCC2 | 21% | -33 | ? | -63*
CCOC(=O)CNS(=O)(=O)c1ccc2c3c(cccc13)C(=O)N2CC | 15% | 3 | -4% | 7
CN(C)c1ccc(/C=C2\Oc3ccc(C#Cc4cccc(N)c4)cc3C2=O)cc1 | -44% | 56* | -11% | 44
CCOC(=O)c1c(C)oc2cc(Br)c(OC(C)C(=O)OCC)cc12 (configuration not stated) | -9% | -23 | · | 22
CCc1cccc(NC(=O)CN(C)S(=O)(=O)c2ccc3c(c2)CCCN3C(C)=O)c1 | -43% | 7 | · | ·
O=C(NCCS(=O)(=O)N1CCN(c2ccccc2F)CC1)C(c1ccccc1)c1ccccc1 | -2% | 7 | · | ·
COC(=O)c1[nH]c2cc(OC)ccc2c1NC(=O)CCN1CCSCC1 | -4% | -2 | 0% | -70*
COc1ccc(-n2c(=O)c3ccc(C(=O)NCc4ccc(C)cc4)cc3n(Cc3ccc(Cl)cc3)c2=O)cc1 | -10% | 5 | · | ·
CC(C)CNC(=O)CSc1nc2scc(-c3ccccc3)c2c(=O)[nH]1 | -10% | 48* | 17% | 15
CCN(CC)CCOC(=O)c1cccc(Br)c1 | -12% | -15 | 5% | -58*
Cc1ccc(OCCOCCNC(C)(C)C)c([N+](=O)[O-])c1 | -30% | -16 | -7% | ?
CCOc1ccc(Nc2ccnc3cc(Cl)ccc23)cc1 | -10% | -8 | -9% | 1
Oc1cc2ccccc2cc1-c1n[nH]c(=S)o1 | -50% | -2 | 2% | -50*
COc1ccc(OCC(=O)Nc2ccc3nn(-c4ccc(OC)cc4)nc3c2)cc1 | -12% | 62* | · | ·
Cc1ccc(OCC(O)CN2CCN(CC(O)COc3ccc(C)cc3)CC2)cc1 (configuration not stated) | 4% | -11 | 0% | ?

From PubChem
